Data on 17 compounds can be found in PubChem BioAssay.

Structures are written as SMILES.

Assay [1] has as its system Human papillomavirus type 1a protein E7 (residues 44-93). Put plainly: HPV1a E7 fragment binders on microarrays, primary screen, biochemical, small-molecule microarray, residues 44-93, 635 nm fluorescence (AID 1108).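 Further: E7 fragment applied at 1 µg/mL in TBST for 1 h at 4 C; score combines spot fluorescence with its signal to noise ratio.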 The conditions noted are these: small-molecule microarray binding, fluorescence 635 nm; higher = more signal.
Assay [2] is described as follows: modulators of HCV replicon luciferase signal, primary screen, HCV replication inhibitor project, Huh7 cells, luciferase reporter (AID 1109).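 Further: huh7 hepatoma cells harbouring a luciferase neomycin HCV replicon reporter; luciferase luminescence as measure of HCV replicon replication; test concentration not given here.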 The settings on record: 48 h, higher = more signal. On the technique in general: In antiviral work, replicon cells carry a viral genome segment that copies itself.
The target in assay [3] is Left-right determination factor 2 (Homo sapiens) (UniProt O00292). Put plainly: LEFTY2 binders on small-molecule microarrays, primary screen, biochemical, small-molecule microarray, 635 nm fluorescence scan (AID 1110). The conditions noted are these: LEFTY2 binding, higher = more signal.
Sequence of Left-right determination factor 2 (Homo sapiens) (O00292 whole entry, looked up): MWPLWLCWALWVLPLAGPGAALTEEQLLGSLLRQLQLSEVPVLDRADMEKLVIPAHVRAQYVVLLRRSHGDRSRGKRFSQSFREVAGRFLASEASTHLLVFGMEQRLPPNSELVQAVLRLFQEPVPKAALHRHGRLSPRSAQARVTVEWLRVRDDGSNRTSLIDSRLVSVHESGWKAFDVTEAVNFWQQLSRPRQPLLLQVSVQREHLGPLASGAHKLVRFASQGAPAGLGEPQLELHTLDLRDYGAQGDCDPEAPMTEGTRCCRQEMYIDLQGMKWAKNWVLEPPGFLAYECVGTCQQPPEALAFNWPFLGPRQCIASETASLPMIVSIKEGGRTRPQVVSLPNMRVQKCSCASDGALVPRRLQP
For assay [4], the target named is Calmodulin-1 (Homo sapiens) (UniProt P0DP23). The assay is described as follows: CALM1 binders on microarrays, EGTA buffer, profiling panel, biochemical, small-molecule microarray, Cy5-labelled CALM1 (AID 1111).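 Further: labelled calmodulin applied in Tris saline Tween buffer holding calcium plus EGTA and DTT.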 The settings on record: Cy5-CALM1 binding fluorescence, higher = more signal.
The target is the same in assay [5]. Put plainly: calcium-bound CALM1 binders on microarrays, profiling panel, artefact control for SMM control-protein annotation, biochemical, small-molecule microarray, Cy5-labelled CALM1, plus calcium (AID 1112).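 Further: score merges spot fluorescence with signal to noise from triplicate slides.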 The settings on record: Cy5-CALM1 binding fluorescence, higher = more signal.
The nature of assay [6]: small-molecule microarray binders of probe aWnt5a, primary screen, biochemical, biotinylated probe, 635/667 nm fluorescence (AID 1113).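 Further: score merges 667 nm fluorescence intensity with signal-to-noise per printed feature.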 The settings on record: higher = more signal.
Assay [7] can be described thus: small-molecule microarray binders of probe aShh, primary screen, biochemical, biotinylated probe, 635/667 nm fluorescence (AID 1114).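 Further: probe is biotin-labelled aShh protein from a stem cell growth factor screen; measures binding of labelled protein to compounds printed on the slide; score merges feature fluorescence at 667 nm with signal-to-noise.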 The conditions noted are these: higher = more signal.
A short description of assay [8]: small-molecule microarray binders of probe aNog, primary screen, biochemical, biotinylated probe, 635/667 nm fluorescence (AID 1115).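 Further: probe is biotinylated aNog protein used at 0.15 µg/mL for 1 h at 4 C; z-score combines 667 nm fluorescence of each spot with its signal to noise.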 The settings on record: higher = more signal.
Assay [9] deals with Torsin-1A-interacting protein 1 (Homo sapiens) (UniProt Q5JTV8). The assay is described as follows: LAP1 binders from COS7 cell lysate, primary screen, small-molecule microarray, 635/667 nm fluorescence (AID 1116). The conditions noted are these: COS7-hLAP1 lysate binding, 635 nm fluorescence, higher = more signal.
Sequence of Torsin-1A-interacting protein 1 (Homo sapiens) (Q5JTV8 whole entry, looked up): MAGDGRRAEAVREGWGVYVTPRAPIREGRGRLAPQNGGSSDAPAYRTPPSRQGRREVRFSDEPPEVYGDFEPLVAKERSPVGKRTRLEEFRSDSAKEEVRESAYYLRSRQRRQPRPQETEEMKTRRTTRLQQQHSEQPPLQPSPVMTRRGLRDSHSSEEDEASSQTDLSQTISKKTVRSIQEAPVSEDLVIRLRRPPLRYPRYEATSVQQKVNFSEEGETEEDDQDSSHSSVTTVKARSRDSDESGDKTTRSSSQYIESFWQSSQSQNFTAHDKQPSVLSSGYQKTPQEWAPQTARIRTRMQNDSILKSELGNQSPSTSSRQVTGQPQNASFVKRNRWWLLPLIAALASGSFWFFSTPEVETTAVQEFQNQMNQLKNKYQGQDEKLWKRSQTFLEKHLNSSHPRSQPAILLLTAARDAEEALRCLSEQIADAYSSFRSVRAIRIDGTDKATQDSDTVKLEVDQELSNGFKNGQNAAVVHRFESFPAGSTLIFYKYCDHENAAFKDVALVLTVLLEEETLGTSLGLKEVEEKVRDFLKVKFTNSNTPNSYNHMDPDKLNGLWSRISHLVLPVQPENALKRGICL
Assay [10] deals with Alpha-bungarotoxin (Bungarus multicinctus) (UniProt P60615). The assay is described as follows: alpha-bungarotoxin binders on microarray, profiling panel, artefact control for SMM control protein annotation, biochemical, small-molecule microarray, Alexa647 label, 635/667 nm fluorescence (AID 1117). The settings on record: alpha-BTX-A647 binding fluorescence, higher = more signal.
Sequence of Alpha-bungarotoxin (Bungarus multicinctus) (P60615 whole entry, looked up): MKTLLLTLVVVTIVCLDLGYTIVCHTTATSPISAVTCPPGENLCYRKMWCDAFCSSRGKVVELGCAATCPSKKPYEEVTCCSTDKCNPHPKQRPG

For the compound `O=C1OCC=C[C@H]2OC34C=CCN(CCN5CCOCC5)C(=O)[C@H]3N(CCCO)C(=O)[C@@H]4[C@@H]12` (stereo not given in full), the composite z-score in assay [1] was 0.449; in [3] it was -0.235; in [4], -0.0514; in assay [5] it was -0.944; in assay [6], -0.18; in assay [7] it was -0.223. The composite z-score in assay [8] was -0.326; in [9], 0.819; in assay [10], -0.0967. Further, the z-score in assay [2] stood at 0.658.
On to `O=C1O[C@H](c2ccccc2)[C@H](c2ccccc2)N2[C@H]1[C@@H](C(=O)Nc1nc3ccccc3s1)[C@]1(C(=O)Nc3ccc(C#CCCO)cc31)[C@H]2c1ccc(OCCO)cc1`, for which the composite z-score in assay [1] amounted to 1.39; in assay [3], 0.436; in assay [4] it was 1.26; in [5], 0.0502; in assay [6], 0.0927; in assay [7], 0.184. In addition, the composite z-score in assay [8] stood at 1.15; in assay [9], 1.07; in assay [10], 0.753. The compound further showed a z-score in assay [2] of -1.65.
Take `Cc1ccc(S[C@]2(C(=O)NCC(C)C)CC(=O)N(Cc3cc(C(F)(F)F)cc(C(F)(F)F)c3)[C@@H]2c2ccc(CO)cc2I)cc1`: the composite z-score was 0.133 in [1]; -2.48 in assay [3]; -0.571 in assay [4]; 0.0903 in [5]; -0.166 in assay [6]; 0.108 in [7]. Besides, the composite z-score in assay [8] was 0.225; in [9] it was 0.116; in assay [10] it was -1.05. This compound also returned a z-score in assay [2] of -1.01.
Regarding `CCCN1C(=O)[C@]2(CCS(=O)(=O)c3ccccc3)N=C(c3ccc(OCCCO)cc3)O[C@@H]2c2ccccc21`, the composite z-score was 1.42 in assay [1]; 0.16 in [3]; 3.15 in assay [4]; -0.0613 in [5]; -0.0643 in assay [6]; 0.0893 in assay [7]. In addition, the composite z-score in [8] was -0.153; in assay [9] it was 1.74; in assay [10], 1.14. The same compound had a z-score in assay [2] of -2.49.
Consider `CCOc1cc(C(O)C2C=CC3C(=O)N(c4ccccc4)C(=O)C3N2Nc2ccccc2)ccc1O` (stereo not given), for which the composite z-score in [1] is 1.31; in [3], 0.181; in assay [4] it was 0.0041; in assay [5] it was -0.748; in assay [6], -0.0312; in assay [7], 0.191. In addition, the composite z-score in assay [8] came out at 0.387; in [9], 0.604; in assay [10], 0.147. The compound also came in with a z-score in assay [2] of -0.0374.
Take `CC(C)c1ccc(NN2C(C(O)c3cc(C(F)(F)F)cc(C(F)(F)F)c3)C=CC3C(=O)N(c4ccccc4)C(=O)C32)cc1` (stereo not given): the composite z-score in [1] is 1.35; in assay [3], -0.931; in assay [4] it was 1.55; in assay [5] it was 0.647; in assay [6] it was -0.0704; in [7] it was 0.37. The composite z-score in assay [8] came out at 0.897; in [9] it was 0.831; in assay [10], 0.817. This compound also returned a z-score in assay [2] of -0.748.
For `C=C(/C(=C/C[C@@H](OC(C)=O)c1ccc(OCCO)cc1)c1cnc2ccccc2c1)C(C)C`, the composite z-score was 1.32 in assay [1]; 0.49 in assay [3]; -0.196 in assay [4]; -0.541 in assay [5]; -0.091 in [6]; 0.111 in assay [7]. The composite z-score came out at 0.0541 in [8], 0.113 in assay [9] and 0.249 in assay [10]. The same compound gave a z-score in [2] of -1.19.
With `C=C(C)C1C(=C)CN([C@H](CO)c2ccccc2)C1=O` (stereo not given in full), the composite z-score in assay [1] was 0.317; in [3], -0.065; in assay [4], -0.911; in assay [5] it was -0.968; in [6], -0.0459; in [7], -0.154. Moreover, the values for the composite z-score in assay [8], in assay [9] and in assay [10] were -0.229, -0.486 and -0.605, respectively. The compound further gave a z-score in [2] of -0.25.
Turning to `O=C1OCCC/C=C\[C@H]2OC34C=CCN(Cn5nnc6ccccc65)C(=O)[C@H]3N(CCCCCCO)C(=O)[C@@H]4C12` (stereo not given in full), the composite z-score in assay [1] is -0.311; in assay [3], -1.17; in assay [4] it was -0.824; in assay [5], -0.317; in assay [6] it was -0.18; in [7] it was -0.0035. The composite z-score in [8] was 0.599; in assay [9], -0.401; in assay [10], -0.716. This compound also registered a z-score in [2] of -0.625.
In the case of `C=CCNC(=O)[C@@H]1[C@H]2C(=O)O[C@H](c3ccccc3)[C@H](c3ccccc3)N2[C@H](c2ccccc2OCCO)[C@@]12C(=O)N(C(=O)OCCOC)c1ccc(C#CCNC(N)=O)cc12`, the composite z-score in assay [1] was 1.36; in assay [3], 0.213; in assay [4], 1.58; in assay [5], 0.27; in assay [6], -0.0196; in assay [7] it was -0.739. Also, the composite z-score was 0.658 in [8], 0.96 in assay [9] and 1.76 in assay [10]. The compound also showed a z-score in assay [2] of -1.19.
As to `O=C1C[C@]2(c3ccc([N+](=O)[O-])cc3)C(=O)N(CCN3CCOCC3)c3cc(CO)ccc3[C@H]2N1C1CCCCC1`, the composite z-score in [1] is -1.26; in [3] it was -0.91; in assay [4] it was -0.146; in assay [5] it was 0.0884; in assay [6] it was -0.363; in assay [7] it was -0.211. Also, the composite z-score was -0.405 in assay [8], -0.308 in assay [9] and -0.251 in [10]. For the same compound, in [2], the z-score was -0.809.
As to `Cc1ccc(S[C@]2(C(=O)NC(C)C)CC(=O)N(Cc3ccccc3Cl)[C@@H]2c2ccc(CO)cc2I)cc1`, the composite z-score in assay [1] was 0.472; in assay [3], -2.08; in assay [4] it was 0.0453; in [5], -0.174; in assay [6], -0.252; in assay [7], -0.283. Also, the composite z-score in assay [8] is -0.158; in assay [9], -0.252; in assay [10], 1.33. The same compound gave a z-score in [2] of -2.47.
For the compound `CN1C(=O)C2C=CC(C(O)c3ccccc3)N(Nc3ccccc3)C2C1=O` (stereo not given), the composite z-score in assay [1] is -0.265; in assay [3], -1.52; in assay [4] it was 0.253; in assay [5], -0.143; in [6] it was -0.0758; in assay [7] it was -0.0813. In addition, the composite z-score is -0.448 in assay [8], -0.454 in assay [9] and 0.201 in [10]. Besides, the z-score in assay [2] was 0.773.
Consider `COCCn1c(C(=O)N2CCCC2)cc2c1C[C@H]1CN(C(=O)c3ccccc3)[C@@](Cc3ccc(F)cc3)(C(=O)OC)[C@@H]21`, for which the composite z-score in [1] was 1.43; in assay [3], -0.0638; in assay [4], 2.41; in assay [5], 0.954; in assay [6] it was 0.402; in [7], 0.636. Further, the composite z-score in assay [8] is -0.489; in assay [9], 2.88; in assay [10], 0.476. In assay [2], this compound registered a z-score of -1.42.
With `CCCC[C@H]1OB(O)C[C@H]2C1=C(COc1ccccc1)C[C@H]1C(=O)N(C)C(=O)[C@H]12`, the composite z-score in assay [1] was -0.121; in assay [3], 0.283; in assay [4], -0.515; in assay [5], -0.255; in [6], 0.0438; in [7], 0.0899. The results for the composite z-score in assay [8], in assay [9] and in assay [10] were -0.106, 0.101 and 0.0648, respectively. Besides, the z-score in assay [2] was -0.271.
In the case of `C=CC[C@]12N=C(c3ccc(OCCCO)cc3)O[C@H]1c1ccccc1N(Cc1ccccc1)C2=O`, the composite z-score in [1] is 0.0023; in assay [3], 0.192; in [4], -0.162; in [5] it was 0.438; in assay [6], 0.0032; in assay [7] it was -0.0146. Moreover, the composite z-score came out at 0.472 in [8], 1.9 in assay [9] and 1.51 in assay [10]. The z-score in assay [2] was -2.57.
Take `COC(=O)[C@@]1(Cc2ccc(OC)cc2)[C@H]2c3cc(C(=O)N4CCCC4)n(Cc4ccc(OC)c(OC)c4)c3C[C@H]2CN1C(=O)c1ccccc1`: the composite z-score is 1.39 in [1]; 0.381 in [3]; 2.16 in [4]; 0.811 in assay [5]; -0.158 in assay [6]; -0.008 in [7]. Further, the composite z-score in assay [8] was 0.162; in [9], 0.371; in assay [10] it was 0.381. Besides, in [2], the z-score is -1.72.
